About 83,000 compounds went through this panel and 20% of them were active in at least one assay; those are over-represented in the sample as a whole.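 For each line, cells grew in 96-well plates with the test compound present at a single concentration for 48 hours.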 Unmarked numbers belong to inactive results. The source made the active and inactive calls. Rule for the calls: active = growth percent below 10; inactive = the rest.

The results in this text go back to PubChem BioAssay (NCI).

Test systems include SK-MEL-2 melanoma; EKVX NSCLC; SN12C renal; UO-31 renal; TK-10 renal; ACHN renal; CAKI-1 renal; A498 renal; MOLT-4 leukemia; SR leukemia; RPMI-8226 leukemia; OVCAR-8 ovarian; OVCAR-5 ovarian; SK-OV-3 ovarian; IGROV1 ovarian; OVCAR-3 ovarian; HS 578T breast; NCI/ADR-RES ovarian; OVCAR-4 ovarian.
Holding throughout (assay): NCI-60 one-dose screen, 48 h (100 = growth as untreated, 0 = no growth, -100 = all killed)
Common to all, as to conditions: 10 µM

`COc1ccc(/C=C/c2nnc(/C=C/c3ccc(OC)c(OC)c3)o2)cc1OC`: the growth in the experiment with SK-MEL-2 melanoma was 20.3%; in the experiment with EKVX NSCLC it was 36.9%; in the experiment on SN12C renal, 22.1%; with UO-31 renal, 37.4%; in the experiment on TK-10 renal it was 45.5%; with ACHN renal it was 45.4%. Besides, the growth was 51.4% with CAKI-1 renal; 31.4% in the experiment with A498 renal; 20.3% with MOLT-4 leukemia; 11.6% with SR leukemia; 34% in the experiment on RPMI-8226 leukemia; 42.1% in the experiment on OVCAR-8 ovarian. Besides, the growth with OVCAR-5 ovarian is 41.3%; in the experiment on SK-OV-3 ovarian it was 34.1%; in the experiment with IGROV1 ovarian it was 22.5%; in the experiment on OVCAR-3 ovarian it was 17.6%; with HS 578T breast, 43.6%; in the experiment with NCI/ADR-RES ovarian, 13.6%.
As to `O=C(O)c1ccc(-n2cc(CNc3ccc(Oc4ccccc4)cc3)c(-c3ccccc3)n2)cc1`, the growth in the experiment on SK-MEL-2 melanoma was 88.5%; in the experiment with EKVX NSCLC, 85.1%; in the experiment with SN12C renal it was 93.4%; in the experiment on UO-31 renal, 76.6%; in the experiment on TK-10 renal it was 90.1%; in the experiment with ACHN renal it was 87.4%. Also, the growth with CAKI-1 renal was 86.4%; with A498 renal, 83.2%; with MOLT-4 leukemia it was -4.16% (active); in the experiment with SR leukemia, 38.6%; in the experiment on RPMI-8226 leukemia, 73%; in the experiment on OVCAR-8 ovarian it was 92.3%. Further, the growth in the experiment with OVCAR-5 ovarian is 98.9%; in the experiment with OVCAR-4 ovarian, 81.4%; in the experiment with SK-OV-3 ovarian it was 112%; in the experiment with IGROV1 ovarian, 86.4%; in the experiment on OVCAR-3 ovarian it was 86.9%; in the experiment on HS 578T breast, 105%. Further, the growth in the experiment with NCI/ADR-RES ovarian was 90.1%.
For the compound `O=C(Nc1ccc(OS(=O)(=O)c2ccccc2)cc1)C1CCCCC1`, the growth in the experiment with SK-MEL-2 melanoma is 88.4%; in the experiment on EKVX NSCLC, 84.3%; with SN12C renal, 96.4%; with UO-31 renal it was 96.7%; in the experiment with TK-10 renal it was 97.4%; in the experiment on ACHN renal it was 104%. In addition, the growth with CAKI-1 renal is 93.1%; in the experiment on A498 renal, 105%; in the experiment with MOLT-4 leukemia it was 74%; in the experiment with SR leukemia it was 47.2%; in the experiment on RPMI-8226 leukemia it was 76.4%; in the experiment on OVCAR-8 ovarian it was 94.6%. The growth is 100% with OVCAR-5 ovarian; 102% in the experiment with OVCAR-4 ovarian; 95.6% in the experiment on SK-OV-3 ovarian; 106% with IGROV1 ovarian; 95% in the experiment with OVCAR-3 ovarian; 103% in the experiment on HS 578T breast. Further, the growth with NCI/ADR-RES ovarian is 88.3%.
With `COc1cc(-c2csc(NC(=O)Nc3ccc(Cl)c(C(F)(F)F)c3)n2)cc(OC)c1OC`, the growth was -14.3% (active) with SK-MEL-2 melanoma; 2.12% (active) in the experiment with EKVX NSCLC; -11.3% (active) with SN12C renal; -1.04% (active) in the experiment on UO-31 renal; -4.34% (active) in the experiment with TK-10 renal; -8.21% (active) in the experiment on ACHN renal. In addition, the growth in the experiment on CAKI-1 renal was 6.78% (active); with A498 renal it was -15.7% (active); in the experiment on MOLT-4 leukemia, 2.65% (active); with SR leukemia it was 0.909% (active); in the experiment on RPMI-8226 leukemia it was -7.41% (active); in the experiment on OVCAR-8 ovarian, 4.2% (active). Moreover, the growth in the experiment with OVCAR-5 ovarian is 18.4%; in the experiment on OVCAR-4 ovarian, -1.69% (active); with SK-OV-3 ovarian, 2.04% (active); with IGROV1 ovarian, 25.2%; with OVCAR-3 ovarian it was -19% (active); in the experiment on HS 578T breast, 16.8%. Also, the growth with NCI/ADR-RES ovarian was -8.03% (active).
In the case of `CC[C@@H](C(=O)[C@@H](C)[C@@H](O)[C@H](C)[C@@H]1O[C@@H]([C@@H](CC)C(=O)N(CC)CC)CC[C@@H]1C)C1O[C@]2(C=CC(=O)[C@]3(CC[C@@](C)([C@H]4CC[C@](O)(CC)[C@H](C)O4)O3)O2)[C@H](C)C[C@@H]1C` (stereo partly drawn), the growth in the experiment on SK-MEL-2 melanoma is 11.4%; in the experiment on EKVX NSCLC it was 19.6%; in the experiment with SN12C renal, 16.8%; in the experiment with UO-31 renal, 0.811% (active); with TK-10 renal, 29.1%; in the experiment with ACHN renal, 6.1% (active). Besides, the growth in the experiment with CAKI-1 renal was 7.58% (active); with A498 renal, 36.6%; with MOLT-4 leukemia, 22.7%; in the experiment on SR leukemia, 41.1%; in the experiment with OVCAR-5 ovarian it was 29.7%; in the experiment with OVCAR-4 ovarian, 34.3%. Moreover, the growth was 49.8% with SK-OV-3 ovarian, 34.9% in the experiment with IGROV1 ovarian, 21.6% with OVCAR-3 ovarian and 28.4% in the experiment with HS 578T breast.
As for `C=C1CCC2(C#N)[C@H]3[C@H](CC[C@@H]2C)[C@@H](C)C[C@@H](CC(C)(C)NC(=O)CN2CCC2=O)[C@H]13` (stereo partly drawn), the growth with SK-MEL-2 melanoma is 64.4%; with EKVX NSCLC it was 52.6%; in the experiment with SN12C renal, 57.1%; in the experiment with UO-31 renal it was 47.3%; in the experiment on TK-10 renal, 81.4%; in the experiment on ACHN renal it was 65.6%. The growth in the experiment on CAKI-1 renal was 56.4%; in the experiment on A498 renal it was 92.1%; in the experiment with RPMI-8226 leukemia, -11.3% (active); in the experiment with OVCAR-8 ovarian, 54.8%; in the experiment on OVCAR-5 ovarian, 63.5%; with OVCAR-4 ovarian it was 62.4%. Moreover, the growth with SK-OV-3 ovarian was 89.7%; in the experiment with IGROV1 ovarian, 28.7%; in the experiment on OVCAR-3 ovarian, 65.6%; in the experiment on HS 578T breast it was 74.3%; in the experiment with NCI/ADR-RES ovarian, 59.2%.
In the case of `CNC(=O)c1cn2c3c(c(N4CCN(C)CC4)c(F)cc3c1=O)OC[C@@H]2C`, the growth was 95.4% with SK-MEL-2 melanoma; 93.5% in the experiment on EKVX NSCLC; 104% with SN12C renal; 92.3% in the experiment on UO-31 renal; 90.6% in the experiment with TK-10 renal; 111% in the experiment with ACHN renal. The growth with CAKI-1 renal is 94.7%; in the experiment with A498 renal, 92.8%; with MOLT-4 leukemia, 101%; in the experiment on SR leukemia, 90.6%; in the experiment on RPMI-8226 leukemia it was 96.3%; in the experiment with OVCAR-8 ovarian, 106%. For the same compound, the growth in the experiment with OVCAR-5 ovarian is 105%; with SK-OV-3 ovarian, 102%; in the experiment on IGROV1 ovarian, 111%; with OVCAR-3 ovarian it was 107%; in the experiment on HS 578T breast, 101%; in the experiment with NCI/ADR-RES ovarian, 102%.
In the case of `C#CCOc1c(OC)cc(C(=O)/C(C)=C/c2cccc(N=[N+]=[N-])c2)cc1OC`, the growth in the experiment with SK-MEL-2 melanoma was 27.5%; with EKVX NSCLC, 46%; in the experiment on SN12C renal it was 41.8%; in the experiment on UO-31 renal, 50.9%; with TK-10 renal, 60.8%; in the experiment with ACHN renal, 32.4%. The growth was 42.9% in the experiment with CAKI-1 renal; 23.4% in the experiment on A498 renal; 21.8% in the experiment on MOLT-4 leukemia; 28.7% in the experiment on SR leukemia; 43.7% in the experiment with RPMI-8226 leukemia; 28.6% in the experiment with OVCAR-8 ovarian. Further, the growth in the experiment with OVCAR-5 ovarian was 42.9%; in the experiment on SK-OV-3 ovarian it was 32.1%; in the experiment on IGROV1 ovarian, 33.2%; with OVCAR-3 ovarian it was -0.611% (active); in the experiment with NCI/ADR-RES ovarian, 13.6%.
